# The list is not random: actives were taken first. Their share in the collection is about 7.7%.
# Giardia FBPA inh-1 = inhibitors of Giardia lamblia fructose-1,6-bisphosphate aldolase; A8B2U2; 290,000 tested, 0.71% active; purified Giardia FBPA; AID 2451; Potency, µM (series often up to 59.6 µM), for the others: at the highest dose activity, negative = inhibition, most hits filed as inhibitors; also: potency is read from the fitted curve at half-maximal effect; nearly all actives have a fitted effect of over 55% in size
# Target sequence (A8B2U2 whole entry, looked up): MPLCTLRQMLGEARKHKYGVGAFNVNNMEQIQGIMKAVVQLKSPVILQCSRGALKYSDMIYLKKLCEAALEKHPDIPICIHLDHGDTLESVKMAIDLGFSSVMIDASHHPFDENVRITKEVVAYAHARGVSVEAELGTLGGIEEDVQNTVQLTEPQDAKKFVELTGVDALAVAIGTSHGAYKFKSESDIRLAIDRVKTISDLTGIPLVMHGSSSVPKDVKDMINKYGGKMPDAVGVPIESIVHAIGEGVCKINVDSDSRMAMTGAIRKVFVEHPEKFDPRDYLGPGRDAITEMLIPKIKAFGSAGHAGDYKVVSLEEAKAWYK
#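 40 nM FBPA preincubated 10 min at RT with compound (up to 57.5 uM final), then substrate plus GAPDH/TPI/NAD/arsenate coupling and diaphorase/resazurin added. Fluorescence read after 20 min at RT, 525/598 nm.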
# FMDV inh = foot and mouth disease virus antiviral activity. 410,000 tested, 1.2% active. Potency, µM (highest dose often 57.9 µM), for inactives: at the highest dose activity change, negative = inhibition, actives largely listed as inhibitors. FMDV antiviral cell-based qHTS. AID 1159524; calls by dose curve; tested in HEK293T cells; also: read-out not given here; potency is read from the fitted curve at half-maximal effect; nearly all actives have a fitted effect of over 45% in size
# HCMV inh = inhibitors of human cytomegalovirus. AID 1259415. activity change, negative = inhibition, % at 57.5 µM. HFF cells, HCMV-luciferase reporter, 72 h; active compounds read low. 410,000 tested, 4.5% active; in the data active = activity change below about -60%; inconclusive = no clear call, values can overlap the other calls; inactive = above about -39%
#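 Cell-based, HFFs, 1000 cells/well, 16 h 37C; cpds in DMSO + HCMV-luc, MOI 1 PFU/cell; 72 h 37C; OneGlo luminescence after 5 min RT; norm. to buffer vs Salinomycin 10uM.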
# TbPYK inhibitor = blocks Trypanosoma brucei pyruvate kinase; 410,000 tested, 0.12% active; AID 624173; Potency, µM (top dose mostly 76.8 µM), inactives show top-dose activity, negative = inhibition, most hits filed as inhibitors; TbPYK enzyme, Kinase-Glo Plus ATP luminescence, 45 min; Q57TT1; also: potency is read from the fitted curve at half-maximal effect; nearly all actives have a fitted effect of over 50% in size
#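 Activity of T. brucei pyruvate kinase was followed by Kinase-Glo Plus luminescence after the enzyme reacted 45 min at room temperature with 130 uM ADP (final) and substrate. Test compounds were added before ADP at multiple concentrations.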
# RE007 growth inh = less growth of the S. pombe RE007 Vpr strain; 360,000 tested, 0.21% active; AID 651644; Potency, µM (top dose mostly 92.2 µM), for inactives: top-dose activity change, negative = less growth, most hits filed as inhibitors; S. pombe RE007 Vpr strain, BacTiter-Glo ATP luminescence, 24 h; active = well fitted falling curve with a large enough effect; inconclusive = small, poorly fitted or top-dose-only effect; inactive = no such curve, though single readings can be large or run the other way; also: potency is read from the fitted curve at half-maximal effect; nearly all actives have a fitted effect of over 50% in size
#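 Fission yeast RE007 carrying one integrated HIV-1 vpr copy, seeded at OD 0.01 in PMG+AL medium with 23 nL pinned compound. Grown 24 h at 30 degrees; viability read by BacTiter-Glo luminescence after 5 min.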
# Sm TGR inh = inhibitors of Schistosoma mansoni thioredoxin glutathione reductase | Q962Y6 | purified TGR, DTNB reduction, TNB absorbance 405 nm | Potency, µM (titrated, usually from 114 µM), without a hit: at the top dose activity change, negative = inhibition, actives largely listed as inhibitors | 360,000 tested, 3% active; also: potency is read from the fitted curve at half-maximal effect; nearly all actives have a fitted effect of over 60% in size
#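 Kinetic colorimetric format: TGR-catalysed, NADPH-driven DTNB reduction monitored via TNB absorbance. Enzyme dispensed at 20 nM; compound exposure 15 min at room temperature before reaction start.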
# Giardia growth = inhibitors of Giardia lamblia growth. shares compounds with Giardia FBPA inh-1. Giardia lamblia trophozoite growth inhibition. Potency, µM (highest dose often 57.5 µM), without a hit: at the highest dose activity change, negative = inhibition, most hits filed as inhibitors. 1,500 tested, 5% active;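 also: potency is read from the fitted curve at half-maximal effect; trophozoites exposed to compound for 48 h at 37 °C; nearly all actives have a fitted effect of over 70% in size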
# Mammal cell tox = toxic to mammalian cells in Giardia aldolase counter-screen; shares compounds with Giardia FBPA inh-1; mammalian cell viability counter-screen, qHTS; Potency, µM (top dose mostly 57.5 µM), for the others: at the highest dose viability change, negative = toxicity, hits mostly inhibitors; 1,500 tested, 4% active;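 also: Chinese hamster ovary cells used as mammalian cytotoxicity surrogate; viability measured as cellular ATP by luminescence; potency is read from the fitted curve at half-maximal effect; compound exposure lasted 48 h before reading; nearly all actives have a fitted effect of over 60% in size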
# Giardia FBPA inh-2 = confirmation of Giardia fructose-bisphosphate aldolase inhibitors; shares compounds with Giardia FBPA inh-1; purified Giardia aldolase enzyme activity, qHTS; Potency, µM (top dose mostly 57.5 µM), without a hit: top-dose activity change, negative = inhibition, most hits filed as inhibitors; 1,500 tested, 5% active; AID 2787; also: potency is read from the fitted curve at half-maximal effect; nearly all actives have a fitted effect of over 45% in size
# Rabbit aldolase = blocks rabbit muscle aldolase in Giardia aldolase selectivity test; Rabbit muscle FBPA enzyme inhibition, selectivity counter-screen; Potency, µM (doses to about 57.5 µM), for the others: at the top dose activity, negative = inhibition, hits mostly inhibitors; AID 2794; 1,500 tested, 4% active; shares compounds with Giardia FBPA inh-1; also: potency is read from the fitted curve at half-maximal effect; nearly all actives have a fitted effect of over 60% in size
# Target sequence (P00883 whole entry, looked up): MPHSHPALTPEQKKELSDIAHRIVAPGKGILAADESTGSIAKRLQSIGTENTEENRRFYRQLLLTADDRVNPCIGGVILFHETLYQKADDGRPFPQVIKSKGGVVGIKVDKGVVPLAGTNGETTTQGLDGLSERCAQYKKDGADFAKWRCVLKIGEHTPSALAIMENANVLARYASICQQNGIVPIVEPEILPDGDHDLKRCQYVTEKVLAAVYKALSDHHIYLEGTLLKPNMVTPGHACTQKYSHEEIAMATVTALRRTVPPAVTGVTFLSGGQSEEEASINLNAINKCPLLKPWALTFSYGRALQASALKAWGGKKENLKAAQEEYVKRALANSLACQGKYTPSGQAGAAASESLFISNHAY
# GAPDH coupling = GAPDH inhibition flagged for Giardia aldolase hits; Potency, µM (series often up to 57.5 µM), for inactives: top-dose activity change, negative = inhibition, hits mostly inhibitors; shares compounds with Giardia FBPA inh-1; 1,500 tested, 6% active; AID 2795; GAPDH coupling enzyme counterscreen, biochemical, qHTS; also: potency is read from the fitted curve at half-maximal effect; nearly all actives have a fitted effect of over 55% in size
# * = called active by the depositor; ? = inconclusive; . = not tested or not shown; [ ] = remark or other dose. Unless noted, calls follow the shape of the dose curve; as a rule, active = well fitted curve in the direction sought with a large enough effect; inconclusive = small, poorly fitted or top-dose-only effect, or another doubt; inactive = no such curve, though single readings can be large; an effect the other way counts as inactive or inconclusive. % is scaled to controls: 0 for no effect and ±100 for the full control effect.
SMILES,Giardia FBPA inh-1,FMDV inh,HCMV inh,TbPYK inhibitor,RE007 growth inh,Sm TGR inh,Giardia growth,Mammal cell tox,Giardia FBPA inh-2,Rabbit aldolase,GAPDH coupling
CCOC(=O)N1CCC(NC(=O)c2cnn(-c3cccc(F)c3)c2-n2cccc2)CC1,.,?,0,-2%[15.4 µM],.,-2%,.,.,.,.,.
CCOc1ccc(-n2c(SCC(=O)N3CCC(C)CC3)nc3c([nH]c4ccccc43)c2=O)cc1,.,-19%,7,2%,.,7%,.,.,.,.,.
O=C(NC(=S)Nc1ccccc1Br)C1CC1,.,11%,38,1%,-15%,.,.,.,.,.,.
CC1CCN(S(=O)(=O)c2nnc(NC(=O)c3cccc([N+](=O)[O-])c3)s2)CC1,14µM*,-12%,.,-12%,-5%,-2%,-3%[10.4 µM],2%,16µM*,25µM*,16µM*
Cc1ccc(C(=O)Nc2ncc([N+](=O)[O-])s2)cc1,16µM*,8.9µM*,-70*,-18%,?,-26%,?,40µM*,?,25µM*,28µM*
COc1ccc(-c2ccc(N(C)C)cc2)cc1C1C2C=CCCC2(C)C(=O)N1Cc1ccccc1 (stereo not given),0%,.,.,.,.,.,.,.,.,.,.
CCN(CCNCC(O)COCc1ccc(Cl)cc1)c1cccc(C)c1 (stereo not given),22µM*,?,26,-4%,-5%,-7%,-8%,-13%,0%,1%,10%
O=C(OCc1ccco1)c1ccc2c(c1)N(Cc1ccc([N+](=O)[O-])cc1)C(=O)c1ccccc1S2,.,-20%,14,0%,.,9%,.,.,.,.,.
CCC1(C)Cc2ccccc2-c2nc(NN)[nH]c(=O)c21 (stereo not given),22µM*,0%,-38,1%,0%,26%,23%,2%,1%,-23%,-27%
COc1ccc(Cl)cc1NC(=O)CCn1nc(C)cc1C,.,-22%,-10,-4%,.,-4%,.,.,.,.,.
Cc1ccc(NNC(N)=S)cc1Cl,18µM*,0%,11,-9%,?,40µM*,-22%,13%,-6%,3%,-6%
C[C@]12CCC(=O)C=C1CC[C@@H]1C2[C@@H](O)C[C@@]2(C)[C@H]1CC[C@]2(O)C(=O)CO (stereo not given in full),4%,.,.,.,.,.,.,.,.,.,.
NC(=S)Nc1nc2ccccc2s1,5.6µM*,43%,-108*,-7%,-29%,-2%,-6%[38.3 µM],?,6%,10%,-13%
CCn1c(C)nc2cc(NS(=O)(=O)c3ccccc3)cc(C(=O)N3C[C@@H](C)O[C@@H](C)C3)c21,.,-5%,.,.,.,.,.,.,.,.,.
Cc1ccc(/C=N/NC(=O)CSc2nc3ccccc3c(=O)n2-c2ccccc2)s1,0%,-2%,10,-4%,-18%,4%,.,.,.,.,.
Cc1ccc(C)c(Cn2c3ccccc3c3cnn(CC(=O)NC(C)CCc4ccccc4)c(=O)c32)c1 (stereo not given),.,-13%,-37,0%,.,-2%,.,.,.,.,.
CSc1nccn1C(=O)c1ccccc1[N+](=O)[O-],28µM*,-15%,12,-13%,-3%,?,11%[10.4 µM],9%,-14%,-11%,-10%
COc1ccccc1NC(=O)C1=C(C)Nc2nnnn2C1c1ccc(C(F)(F)F)cc1 (stereo not given),.,-1%,-3,-2%,.,0%,.,.,.,.,.
c1ccc(-c2nc(-c3ccncc3)n[nH]2)nc1,3.5µM*,34%,71,-7%,-24%,0%,-20%[38.3 µM],-13%,-20%,-9%,-10%
Cc1nn2c(=S)[nH]nc2[nH]c1=O,11µM*,10%,-38,?,-1%,-3%,0%[10.4 µM],-7%,-7%,-6%,9%
CN1CCN(S(=O)(=O)c2ccc(NC(=O)Nc3cccc(Cl)c3)cc2)CC1,-1%,13%,-9,?,19%,5%,.,.,.,.,.
COC(=O)c1ccc(OCc2nn[nH]n2)cc1,32µM*,1%,18,1%,20%,-2%,21%,19%,14%,12%,14%
OC(COC(c1ccc(F)cc1)c1ccc(F)cc1)CN1CCCC(C(F)(F)F)C1 (stereo not given),14µM*,-2%,?,38%,-7%,-20%,?,-3%,2%,4%,-5%
CC(=O)Oc1cccc(N2C(=O)c3ccc(C(=O)O)cc3C2=O)c1,15%,-22%,?,-3%,-18%,0%,.,.,.,.,.
O=C(O)Cc1cc2ccccc2nc1C(=O)O,-26%,-11%,.,.,.,.,.,.,.,.,.
SMILES,Giardia FBPA inh-1,FMDV inh,HCMV inh,TbPYK inhibitor,RE007 growth inh,Sm TGR inh,Giardia growth,Mammal cell tox,Giardia FBPA inh-2,Rabbit aldolase,GAPDH coupling
Cc1ccc(CSc2oc(-c3ccco3)nc2S(=O)(=O)c2ccc(C)cc2)cc1,.,-26%,-18,-11%,.,-7%,.,.,.,.,.
CCOC(=O)Cc1csc(NC(=S)NC(=O)c2ccc(F)cc2)n1,7.9µM*,-20%,-62*,-6%,?,?,-27%,-4%,12%,7%,9%
Cc1ccc(NC(=O)N2CCN(C)c3ncccc32)cc1C,.,16%,1,-5%,.,-1%,.,.,.,.,.
COC(=O)[C@H](COC(C)(C)C)NC(=O)O[C@@H]1C(=O)c2cc(Br)ccc2O[C@H]1c1cccc(OC)c1,0%,.,.,.,.,.,.,.,.,.,.
C[C@@H]1COc2cc(N3CCCCC3)ccc2S(=O)(=O)N1,.,.,9,.,.,.,.,.,.,.,.
COc1cc(OC)c(C2SCCN2S(=O)(=O)c2ccc(F)cc2)cc1OC (stereo not given),-23%,0%,-17,-4%,-4%,0%,.,.,.,.,.

# From PubChem BioAssay
